Assay results taken from PubChem BioAssay (EPA / NIEHS).
Results filed as inconclusive are left out. Active and inactive are the calls of the source. The calls were made as follows: active = hit-call score of the fitted dose curve at least 0.9, where 1 is the maximum; inconclusive = response in the unintended direction; inactive = score below 0.9.

Assay: ATG_XTT_Cytotoxicity: Cytotoxicity Assessment in the Attagene TRANS-FACTORIAL HepG2 Assay (AID 2283584);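 as to AC50: XTT signal for cell number as viability in transfected HepG2 cells; cells exposed to compound for 24 h before reading; active means loss of viability signal versus DMSO baseline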
Method in brief: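 24 h chemical exposure of reporter-transfected HepG2; XTT signal loss vs DMSO indicates cytotoxicity.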

Row | Structure (SMILES) | outcome | AC50
1 | CC1=CCC(=O)O1 | inactive | 
2 | Cc1ccc(S(=O)(=O)C(I)I)cc1 |  | 62.8 µM (active)
3 | N#Cc1ccccc1O | inactive | 
4 | COc1ccccc1C=O | inactive | 
5 | CCN(CC)c1ccc(C=O)c(O)c1 | inactive | 
6 | Brc1ccccn1 | inactive | 
7 | CCOC(C=C(C)CCC=C(C)C)OCC | inactive | 
8 | Oc1ccc(C2(c3ccc(O)c(C4CCCCC4)c3)CCCCC2)cc1C1CCCCC1 |  | 33.8 µM (active)
9 | O=C=Nc1cccc2c(N=C=O)cccc12 | inactive | 
10 | N#CCCOCCC#N | inactive | 
11 | CC(=O)C=O | inactive | 
12 | CN(C)C(C)(C)CO | inactive | 
13 | OCCCc1cccnc1 | inactive | 
14 | Nc1c(Br)cc([N+](=O)[O-])cc1Br | inactive | 
15 | CC(C)=CCCC(C)O (stereo not drawn) | inactive | 
16 | O=C(Cl)c1ccc(Cl)cc1Cl | inactive | 
17 | C=C(C)CCCC | inactive | 
18 | CCN(CC)c1ccc(C=O)cc1 | inactive | 
19 | Cc1cc(C)c(O)c(C(C)(C)C)c1 | inactive | 
20 | CC(C)C(=O)OCc1ccccc1 | inactive | 
21 | CC(C)(C)c1cc(CCC(=O)OCC(COC(=O)CCc2cc(C(C)(C)C)c(O)c(C(C)(C)C)c2)(COC(=O)CCc2cc(C(C)(C)C)c(O)c(C(C)(C)C)c2)COC(=O)CCc2cc(C(C)(C)C)c(O)c(C(C)(C)C)c2)cc(C(C)(C)C)c1O | inactive | 
22 | Oc1ccc2c(c1)CCC2 | inactive | 
23 | O=C1OC(=O)c2ccc3c4c(ccc1c24)C(=O)OC3=O | inactive | 
24 | O=C=NCc1cccc(CN=C=O)c1 | inactive | 
25 | Cc1cnccn1 | inactive | 
26 | CSc1ccc(O)cc1C | inactive | 
27 | CCn1c2ccccc2c2ccccc21 | inactive | 
28 | CCc1cccc(C)c1N(C(=O)C(=O)O)C(C)COC (stereo not drawn) | inactive | 
